Consider 94 compounds from PubChem BioAssay AID463190 (Sanford-Burnham Center for Chemical Genomics, 2010).

One may read the inhibition as the relative decrease from the control value, in per cent.

Each structure is given as a SMILES string. The whole screen tested about 330,000 compounds, of which about 7,300 (2.2%) were called active. The sample holds actives, similar compounds and a random draw of the others, so the mix is not that of the screen.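 Rule for the calls: active = inhibition of at least 40%; inactive = the rest.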

This assay can be described thus: growth inhibition of tim10-1 ts yeast – luminescence, uHTS, primary screen (AID 463190).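 Note: mutant grown at 25 °C; 0% = DMSO wells with yeast and 100% = wells holding no yeast.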 The settings on record: S. cerevisiae tim10-1 ts strain growth, BacTiter-Glo, 24 h; at 20 µM; active compounds read high.
Take `O=C(CC1NCCc2ccccc21)Nc1cccc(Cl)c1` (centres undefined): the inhibition is 34.9% (inactive).
Regarding `O=C(c1cc2cc(Br)cc(Br)c2oc1=O)N1CCOCC1`, the inhibition is 7.28% (inactive).
As to `COc1ccc(N(CC(=O)Nc2cc(OC)ccc2OC)S(=O)(=O)c2c(C)noc2C)cc1`, the inhibition is 29.9% (inactive).
The result for `COc1cc(C2C(C(=O)Nc3ccccc3OC)=C(C)Nc3ncnn32)ccc1O` (centres undefined) reads 8.15% (inactive); that for `COCCCn1c(SCc2cccc(OC)c2)nc2cc(OC)c(OC)cc2c1=N`, 28.6% (inactive); that for `Cc1ccc(C)c(-n2ccnc2SCC(N)=O)c1`, 1.23% (inactive).
As for `COc1cc(C(=O)Nc2nccs2)cc(OC)c1OC`, the figure is 43.9% (active); as for `NS(=O)(=O)c1ccc(N2C(=O)C3C4CC(C(Br)C4Br)C3C2=O)cc1` (centres undefined), -7.31% (inactive); as for `Cc1ccc(NS(=O)(=O)c2ccc(-c3ccc(=O)[nH]n3)o2)c(C)c1`, 1.41% (inactive).
The result for `CCSc1ncnc2c(C#N)c3n(c12)CCCCC3` reads -13.6% (inactive); that for `COc1ccc2nc(Nc3nc4cc5c(cc4s3)OCCO5)sc2c1`, 47.7% (active); that for `Cc1ccc(S(=O)(=O)n2nc(OC(=O)C(C)(C)C)cc2N)cc1`, 25.5% (inactive).
`CC(c1cccnc1)N(CCN(C)C)C(=O)Nc1ccc(Cl)c(Cl)c1` (centres undefined): the inhibition is 4.37% (inactive).
As for `O=C(Nc1nnc(SCc2c(Cl)cccc2Cl)s1)C1CCCO1` (centres undefined), the figure is 42.5% (active); as for `O=C(Nc1ccccc1)c1ccc2c(c1)OCCCO2`, 5.55% (inactive); as for `Cc1cccc(/C=N/NC(=O)CNc2cccc3ccccc23)n1`, 23.6% (inactive).
In the case of `Cc1cccc(N=Nc2c(O)[nH]c3ccc(F)cc23)c1`, the inhibition is 43.6% (active).
As for `CC1OC2C(OC1C)N(S(C)(=O)=O)CCN2S(C)(=O)=O` (centres undefined), the figure is 1.46% (inactive); as for `COc1ccc2nc(C)cc(Nc3cccc(C(=O)O)c3)c2c1`, -1.42% (inactive).
As for `C=CCC1(CC=C)CCCN1C(=O)CC1C(=O)NCCN1Cc1ccccc1OC` (centres undefined), the figure is 7.02% (inactive).
As to `CCN(CC)C(=O)Oc1ccc(OC(=O)N(CC)CC)cc1`, the inhibition is 32.3% (inactive).
As for `CCC(=O)c1ccc(OCC(=O)N(CC)CC2COc3ccccc3O2)cc1` (centres undefined), the figure is 18.9% (inactive); as for `CCc1nc2ccc(C(=O)N3CCN(c4cccc(Cl)c4)CC3)cc2nc1CC`, 52.2% (active); as for `CCC(C)(C)NC(=O)C(c1ccc(OC)cc1)N(C(=O)CCC(=O)Nc1cc(C)on1)c1ccc(OC)cc1OC` (centres undefined), 6.97% (inactive).
The result for `CCOC(=O)c1[nH]cnc1C(=O)Nc1ccccc1C` reads 11.6% (inactive); that for `COc1cccc(-n2c(=S)sc3c(=O)n(-c4ccccc4OC)c(SCC4OCCO4)nc32)c1`, 4.35% (inactive); that for `CCOc1ccc(C(c2c(C)[nH][nH]c2=O)c2c(C)[nH][nH]c2=O)cc1OCC`, 45.9% (active).
The result for `O=C(COC(=O)/C=C/c1ccc(S(=O)(=O)N2CCCCCC2)cc1)NCc1ccccc1Cl` reads 35.9% (inactive).
With `CCC1(CC)Cc2ccccc2-c2nc(CCl)[nH]c(=O)c21`, the inhibition is 27.6% (inactive).
The result for `CC(=O)NNC(=O)c1csc(Cc2c(Cl)sc3ccc(Cl)cc23)n1` reads 23.3% (inactive).
For the compound `O=C(NC1CCCC1)c1cc(-c2ccccc2)on1`, the inhibition was -21.5% (inactive).
The result for `CN(C)c1ccc(/C=C/C(=O)c2ccc(O)cc2)cc1[N+](=O)[O-]` reads 15.8% (inactive).
Consider `Cc1ccccc1OCC(=O)NCC(=O)OCC(=O)c1ccc2ccccc2c1`, for which the inhibition is 18.3% (inactive).
As for `Cc1c(C)n(Cc2ccc(Cl)cc2)c2ccc(C(=O)NCCCN3CCOCC3)cc12`, the figure is 5.97% (inactive).
As for `CC(OC(=O)c1ccccc1N1C(=O)C2C3CCC(C3)C2C1=O)C(=O)c1ccccc1` (centres undefined), the figure is 22.1% (inactive); as for `COc1cc(/C=N/NC(=O)Cc2ccccc2)cc(OC)c1OC`, 2.14% (inactive); as for `CCOC(=O)CN1CC23C=CC(O2)C(C(=O)Nc2ccc(F)cc2)C3C1=O` (centres undefined), 3.99% (inactive).
The result for `C#CCOCCOCCOCCNc1nc(N2CCN(C(=O)[C@H](CO)n3cc([C@@H](N)C(C)C)nn3)CC2)nc(N2CCN(C(=O)[C@H](CCC(=O)O)n3cc([C@@H](N)[C@H](C)CC)nn3)CC2)n1` reads 9.15% (inactive); that for `Cc1ncc([N+](=O)[O-])n1CCOC(=O)c1ccc(Br)cc1`, 4.67% (inactive); that for `CCOC(=O)c1c(CN2CCOCC2)n(-c2ccccc2)c2ccc(O)cc12`, 45% (active).
In the case of `O=C(CSC(=S)N1CCOCC1)c1cc(Br)cc(Br)c1O`, the inhibition was 50.1% (active).
In the case of `O=C1C(Cc2ccc(O)cc2)NC(=S)N1Cc1ccccc1` (centres undefined), the inhibition was -2.4% (inactive).
The result for `O=C(Cc1ccccc1)Nc1ccc(C(=O)Nc2ccccc2C(=O)O)cc1` reads 1.08% (inactive).
As for `Cc1cc(C)nc(S/C=C/C(=O)c2ccccc2)n1`, the figure is 62.9% (active).
Regarding `S=c1[nH]nc(COc2ccccc2)n1-c1ccccc1`, the inhibition is 21.4% (inactive).
Regarding `N#CCOc1ccc(C2=NO[C@@H]3[C@@H]4C[C@@H]([C@H]5C(=O)N(c6ccc7c(c6)OCO7)C(=O)[C@@H]45)[C@H]23)cc1`, the inhibition was 18.3% (inactive).
The result for `CCOC(=O)C1=C(c2ccccc2)NC(=O)NC1c1cc(OC)c(OC)cc1OC` (centres undefined) reads 2.13% (inactive); that for `COc1ccc(CNC(=O)C2(CC3CC(c4ccccc4)=NO3)CCN(C(=O)c3cccc(O)c3)CC2)cc1` (centres undefined), 2.25% (inactive).
As for `CC(C)C(OC(=O)c1cccs1)C(=O)NC1CCCCC1` (centres undefined), the figure is 14.5% (inactive); as for `O=S(=O)(c1ccc(Br)cc1)c1nc(-c2ccccc2)oc1N1CCOCC1`, 19.8% (inactive); as for `c1c2c(cc3sc(N4CCCCC4)nc13)OCCO2`, 43.1% (active).
The result for `CCN(CC)c1ccc(C2C3CCCCC3(O)CCN2CC(=O)Nc2ccccc2)cc1` (centres undefined) reads -17.2% (inactive); that for `COc1ccc(C(C)=O)cc1COc1ccc(Cl)c(C)c1`, 3.35% (inactive); that for `Cc1c(C)n2c(SCC(=O)N3CCCC3)nnc2[nH]c1=O`, 0.597% (inactive).
For the compound `O=C(OCC(=O)N1CCc2ccccc21)C1CCCN1S(=O)(=O)c1ccc(Cl)cc1` (centres undefined), the inhibition was -10.6% (inactive).
The result for `CCOC(=O)CCCCCC(=O)Nc1ccc2c(c1)CC(=O)N([C@@H](C)CO)C[C@H](C)[C@@H](CN(C)Cc1ccccc1)O2` reads -5.39% (inactive); that for `Cc1cc(F)ccc1NC(=O)C(C)n1c2ccccc2c2nc(=O)cc(C)n21` (centres undefined), 13.9% (inactive); that for `COc1cccc(C(=O)Oc2cc(C)[nH]c(=O)c2[N+](=O)[O-])c1`, -4.85% (inactive).
The result for `COc1ccccc1CSc1ncc(-c2ccc([N+](=O)[O-])cc2)[nH]1` reads 44.7% (active).
Take `COC(=O)c1ccccc1NC(=O)CN(Cc1ccc(Cl)cc1)S(C)(=O)=O`: the inhibition was 10.7% (inactive).
As for `CC(C)CNS(=O)(=O)c1ccc(CCC(=O)NCc2ccc(Cl)cc2)cc1`, the figure is 8.22% (inactive); as for `Cc1cc(N=Nc2ccc3ccccc3c2)ccc1O`, 57.7% (active).
The result for `CCCCCCCC(=O)NC(Nc1ccccc1OC)C(Cl)(Cl)Cl` (centres undefined) reads -1.41% (inactive); that for `CC(Cc1cccs1)NC(=O)c1cccc(Cl)c1` (centres undefined), 21.4% (inactive); that for `O=C(NC1(C(F)(F)F)NC(=O)N(Cc2cccnc2)C1=O)c1ccccc1Cl` (centres undefined), 9.72% (inactive).
For the compound `O=C(c1cccc(Cl)c1)N1CCN(Cc2ccccc2)CC1`, the inhibition was -7.29% (inactive).
As for `Cc1cccc(Nc2nc(-c3ccccc3)cs2)n1`, the figure is -40.5% (inactive).
As for `COc1ccc(S(=O)(=O)Nc2ccc(O)c(Sc3nc4ccccc4s3)c2)cc1`, the figure is 44.6% (active); as for `Cn1c(CN2CCOCC2)nc2cc(NC(=O)c3ccc(Cl)cc3)ccc21`, 15.9% (inactive); as for `CCOC(=O)C1(S(=O)(=O)c2ccc(Cl)cc2)CCN(Cc2ccccc2)CC1`, 39.5% (inactive).
As for `O=C(CCc1ccc(S(=O)(=O)N2CCOCC2)cc1)Nc1ccc2ccccc2c1`, the figure is 41.9% (active); as for `CCCCSc1[nH]c(=O)c(C(=O)OCC)cc1C#N`, -14.3% (inactive); as for `COc1ccc(Cl)cc1NC(=O)Cn1nc(-c2ccc(C)cc2)n(C)c1=S`, 2.15% (inactive).
For `Cc1cccc(NC(=S)N2CCCC(c3nc4ccccc4[nH]3)C2)c1` (centres undefined), the inhibition is 0.466% (inactive).
With `O=C(c1cc(C(=O)N2CCN(c3ccc(F)cc3)CC2)cc([N+](=O)[O-])c1)N1CCN(c2ccc(F)cc2)CC1`, the inhibition is -17.5% (inactive).
With `O=C(Cc1ccc2c(c1)CCCC2)Nc1ccccc1Cl`, the inhibition is 10.5% (inactive).
Consider `COc1ccccc1CN(C)C(=O)C1(c2ccc(Cl)cc2)CC1`, for which the inhibition was 3.3% (inactive).
With `O=c1cccc(-c2ccc(Br)cc2)o1`, the inhibition was 4.04% (inactive).
For the compound `Clc1cccc(-c2nc(NCC3CCCO3)c3ccccc3n2)c1` (centres undefined), the inhibition is 17.9% (inactive).
Turning to `COc1cc(CN2CCC(n3nccc3NC(=O)CCCc3ccccc3)CC2)ccc1O`, the inhibition was 25.4% (inactive).
As for `CCC1CCCCN1CCCNC(=O)c1cc2c(Cl)nc3ccccc3c2s1` (centres undefined), the figure is 32.7% (inactive); as for `Cc1ccccc1C(=O)N1CCC(C(=O)Oc2ccc(C#N)cc2)CC1`, -2.27% (inactive).
As for `C[C@H](CO)N1C[C@H](C)[C@@H](CN(C)S(=O)(=O)c2ccc(F)cc2)Oc2c(NC(=O)Nc3ccccc3)cccc2C1=O`, the figure is -4.64% (inactive).
The result for `CC1CN(C(=O)c2ccc([N+](=O)[O-])s2)CC(C)O1` (centres undefined) reads 17.2% (inactive); that for `O=C(/C=C/c1ccc(Cl)c([N+](=O)[O-])c1)c1ccc(O)cc1`, 41.3% (active).
For the compound `COc1cc(N2C(=O)CSC2=S)cc(OC)c1OC`, the inhibition is -10% (inactive).
Regarding `CCOc1ccc(C(C)C)cc1S(=O)(=O)n1nc(C)cc1C`, the inhibition was 36.6% (inactive).
As for `CSc1ccccc1NC(=O)COC(=O)CCCOc1ccc(C)cc1`, the figure is 7.06% (inactive); as for `Cc1ccnc(N2CCN(C(=O)CSc3nc4ccccc4nc3N3CCCCC3)CC2)c1`, 2.78% (inactive); as for `O=C(Nc1nc(-c2ccco2)c(-c2ccco2)s1)c1ccco1`, 59.7% (active).
As to `O=C(NCC(c1cccs1)N1CCOCC1)c1cc(Cl)ccc1[N+](=O)[O-]` (centres undefined), the inhibition was 3.29% (inactive).
For the compound `CC(c1ccco1)N(C(=O)Nc1ccccc1)C1CCCCC1` (centres undefined), the inhibition is 48.1% (active).
The result for `CCOC(=O)c1nnn(-c2nonc2OC)c1-c1ccccc1` reads 15.2% (inactive); that for `CCCCn1c(=S)[nH]c2cc(S(=O)(=O)N3CCCCC3)ccc21`, 19.1% (inactive).
